Screening results deposited in PubChem by National Center for Advancing Translational Sciences (NCATS).
An excerpt weighted towards active compounds, which were near 8.1% of everything screened.
ELG1 repair inh – inhibitors of ELG1-dependent DNA repair in HEK293T cells; Potency, µM (titrated, usually from 46.1 µM), usual class: inhibitors; HEK293T ELG1-luciferase reporter, luminescence, 16 h; DNA damage induced by 5-fluorouridine; 2.3% of 330,000 active; further: nearly all actives have a fitted effect of over 55% in size
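Reporter activity after DNA damage by 5-fluorouridine is monitored. Compound-treated cells incubate 16 hr at 37 °C, then ONE-Glo is added for 30 min before luminescence reading.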
SW480 rerep – inducers of DNA re-replication in SW480 colon cancer cells | SW480 DNA re-replication, Hoechst DNA content imaging, 48 h | 1.8% of 340,000 active | Potency, µM (series often up to 46.1 µM), hits mostly activators; further: nearly all actives have a fitted effect of over 55% in size
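Image-based read-out: total Hoechst fluorescence of nuclei (405 nm excitation, 500-530 nm emission), with hits raising the fraction of high-intensity nuclei. SW480 colon cells incubated 48 hr with compounds at 37 C.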
KB-V1 cytotox – KB-V1 MDR subline cytotoxicity. KB-V1 MDR cells viability, CellTiter-Glo, 72 h. Potency, µM (highest dose often 46.1 µM), usual class: cytotoxic. 3.4% of 400,000 active; further: nearly all actives have a fitted effect of over 60% in size
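Cells of the MDR subline KB-V1 are plated, dosed with compound at multiple concentrations, and incubated 72 h at 37 degrees C; CellTiter-Glo is then added and luminescence read after 10 min.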
KB-3-1 tox – KB-3-1 parental cell cytotoxicity; KB-3-1 viability, CellTiter-Glo ATP luminescence, 72 h; Potency, µM (highest dose often 46.1 µM), most hits filed as cytotoxic; 1.4% of 400,000 active; AID 1347075; further: nearly all actives have a fitted effect of over 60% in size
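72 h, 37 °C compound treatment of KB-3-1 parental cells; CellTiter-Glo added, 10 min, luminescence read. Data corrected against DMSO-only plates and normalized before curve fitting.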
MCF10A rerep – inducers of DNA re-replication in MCF 10A breast cells; MCF 10A DNA re-replication, Hoechst nuclear intensity, 48 h; Potency, µM (highest dose often 46.1 µM), usual class: activators; 2.9% of 350,000 active; further: nearly all actives have a fitted effect of over 50% in size
Large screens that a line does not name were inactive. The call rests on the fitted dose curve; in most records, active means well fitted curve in the direction sought with a large enough effect; inconclusive means small, poorly fitted or top-dose-only effect, or another doubt; inactive means no such curve, though single readings can be large; an effect the other way counts as inactive or inconclusive.

Cc1ccc(NC(=O)NNC(=O)Cn2nc(-c3ccccc3)c(-c3ccccc3)c(C#N)c2=O)cc1	SW480 rerep 2.91µM, KB-3-1 tox 6.51µM, MCF10A rerep 1.46µM
Cn1ncc(Br)c1C(=O)N1CCc2ccccc21	SW480 rerep 0.52µM, KB-V1 cytotox inconclusive
O=C(c1ccc2ncsc2c1)N1CCN(c2nc3ccccc3s2)CC1	ELG1 repair inh inconclusive, KB-V1 cytotox 7.3µM, KB-3-1 tox inconclusive
COc1cc(NC(=O)COC(=O)c2ccc(C)c(S(=O)(=O)N3CCCCC3)c2)c(C)cc1[N+](=O)[O-]	ELG1 repair inh 8.2µM
COCCN(C(=O)COC(=O)c1ccccc1Oc1ccccc1)c1c(N)n(Cc2ccccc2)c(=O)[nH]c1=O	SW480 rerep 21µM, KB-3-1 tox inconclusive
O=C(Cc1ccccc1)Nc1cc2c(cc1Cl)OCCCO2	ELG1 repair inh inconclusive
COC(=O)[C@@]12C[C@@H](CC(=O)NCc3cccc(C(F)(F)F)c3)C(=O)N(Cc3ccc4c(c3)OCO4)C1=CCC(C)(C)C2	KB-V1 cytotox 21µM, KB-3-1 tox inconclusive (no result: ELG1 repair inh, SW480 rerep, MCF10A rerep)
COC(=O)c1cc(-c2ccc(Br)cc2)c2c(=O)[nH]c(=O)n(C)c2n1	none
COc1ccc(CN2C(=O)CCC2(C)c2nc3ccccc3[nH]2)cc1 (stereo not drawn)	none (no result: ELG1 repair inh, SW480 rerep, MCF10A rerep)
O=C(/C=C/c1cccc(F)c1)OCC(=O)N1CCCC1	SW480 rerep 8.2µM, MCF10A rerep inconclusive
CCN(C[C@H]1N[C@@](C)(C(=O)OC)[C@H]2C(=O)N(Cc3ccccc3)C(=O)[C@@H]12)C(=O)c1ccccc1	none
Cc1ccc(-n2ncc3c(NCCc4ccccc4)ncnc32)cc1Cl	none (no result: ELG1 repair inh, SW480 rerep, MCF10A rerep)
Cc1ccc(N(CC(=O)Nc2cc(Cl)ccc2Oc2ccccc2)S(C)(=O)=O)cc1C	KB-V1 cytotox 21µM, KB-3-1 tox inconclusive
